# Measurements as given in ChEMBL document CHEMBL3988442, “University of Dundee, Small-Polar-MMV Screening Library” (2021).
# Biological target: T1, Aspartate--tRNA(Asp/Asn) ligase (Mycobacterium tuberculosis (strain ATCC 25618 / H37Rv)) (UniProt P9WFW3)
# T1 sequence (whole entry): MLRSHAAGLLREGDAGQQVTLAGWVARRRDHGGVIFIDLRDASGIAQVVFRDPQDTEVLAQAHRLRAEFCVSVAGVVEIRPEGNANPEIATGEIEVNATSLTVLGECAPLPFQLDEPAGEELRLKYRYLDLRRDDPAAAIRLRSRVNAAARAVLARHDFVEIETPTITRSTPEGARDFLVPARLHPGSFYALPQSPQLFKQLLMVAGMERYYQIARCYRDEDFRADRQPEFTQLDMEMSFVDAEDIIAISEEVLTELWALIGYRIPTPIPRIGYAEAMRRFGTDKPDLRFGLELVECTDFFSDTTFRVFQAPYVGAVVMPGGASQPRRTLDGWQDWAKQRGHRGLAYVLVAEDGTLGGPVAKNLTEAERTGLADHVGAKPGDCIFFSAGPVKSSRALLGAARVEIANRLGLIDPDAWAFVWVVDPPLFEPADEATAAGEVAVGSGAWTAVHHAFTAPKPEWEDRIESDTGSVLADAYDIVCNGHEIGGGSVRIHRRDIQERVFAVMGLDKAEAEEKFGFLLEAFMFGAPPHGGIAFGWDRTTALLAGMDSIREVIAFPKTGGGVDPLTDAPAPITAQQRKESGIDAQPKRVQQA
# Test: Assay for Asp RNA synthetase-1 from Mycobacterium tuberculosis
# Format: functional
# Design: scale not given: in the data most compounds retested in dose-response had high values
# Conditions: 30 µM
row,SMILES,Percent Effect
1,Cc1nnsc1C(=O)N1CCC2(CC1)c1nc[nH]c1CCN2CC(C)C,-1.53%
2,Cc1ccc2ncnc(N3CCOCC3c3c(C)nn(C)c3C)c2c1 (stereo not given),-0.356%
3,N#Cc1cccc(CS(=O)(=O)NCCC(O)c2ccccc2)c1 (stereo not given),-1.46%
4,CCNC(=O)NC(=O)CSC(C)c1ccccc1F (stereo not given),2.19%
5,CCS(=O)(=O)N1CCC(c2nnc(CN3CCOCC3)n2C)CC1,-1.39%
6,CCN(CC1CN(Cc2ncc[nH]2)CCO1)c1cccnn1 (stereo not given),-3.05%
7,CCc1nc(CCNC(=O)Nc2cc(C(N)=O)sc2C)cs1,-1.32%
8,COCc1nc(CN2CCC3(CCCO3)CCC2=O)no1 (stereo not given),-3.94%
9,Cc1cnc(C)c(N2CCN(Cc3ccc(-c4cc[nH]n4)o3)CC2)n1,0.816%
10,O=C(NCCCn1cccn1)N1CCCC1c1ccncc1 (stereo not given),-0.931%
11,COc1ccc(NC(=O)CCC2CCCN(Cc3ncon3)C2)cc1Cl (stereo not given),-0.862%
12,Cc1cc(F)ccc1CN1CCC(O)(CN2CCCCC2)C1 (stereo not given),-0.747%
13,CCn1cc(CN(C)C(=O)c2cccc(CCC(C)(C)O)c2)cn1,-0.126%
14,CC(O)CN1CCN(C(=O)c2cnn(-c3ccc(Cl)cc3)c2)CC1 (stereo not given),-5.67%
15,O=C(Nc1cccc(OCc2cccc(F)c2)c1)C1COCCO1 (stereo not given),0.563%
16,Cc1cc(C)n(CC2CCCCN2CC(=O)Nc2nncs2)n1 (stereo not given),-0.218%
17,Cc1ccc(C#N)c(N2CCC(c3nccn3CCN(C)C)CC2)n1,-1.39%
18,CC(C)CN1CCCn2nc(CNC(=O)CCN)cc2C1,-0.839%
19,O=C1CC(c2cccs2)c2cnn(C3CCCC3)c2N1 (stereo not given),-1.62%
20,N#Cc1ccnc(N2CCC(c3nccn3Cc3cscn3)CC2)c1,-4.66%

row,SMILES,Percent Effect
1,Cc1cc(C)nc(N2Cc3cnn(Cc4ccc(F)cc4)c3C2)n1,-2.29%
2,CC1CCN(C(CNC(=O)CCn2cccn2)c2cccs2)CC1 (stereo not given),-0.241%
3,Cc1cc(C)n(CC(=O)N(C)Cc2csc(-c3cccs3)n2)c(=O)n1,-0.356%
4,CC(C)c1noc(CN2CCC3(CCCO3)CCC2=O)n1 (stereo not given),-1.21%
5,Cc1cccnc1NC(=O)C1CCCN1Cc1ccccc1 (stereo not given),-1.55%
6,COC1CCN(C(=O)c2c(Cl)c3ccccc3n2C)CC1,-5.5%
7,CN(Cc1cc[nH]n1)C(=O)c1cccc(CCC(C)(C)O)c1,-0.264%
8,Cc1cc(N2CCN(Cc3ccc(C)o3)CC2)cc(C)n1,-1.34%
9,O=C(c1ccc2c(c1)CCC2)N1C[C@@H](CN2CCOCC2)[C@@H](CO)C1,1.28%
10,Cc1ncc(C(=O)N2C[C@H]3CC[C@@H]2CN(S(=O)(=O)N(C)C)C3)c(C)n1,-0.678%
11,O=C(O)c1csc(S(=O)(=O)N2CCCc3ccc(F)cc32)c1,1.9%
12,CC(C)Oc1ccc(CSc2nnc(CN3CCCC3=O)o2)cc1,-7.23%
13,CSCCC1c2nc[nH]c2CCN1Cc1ccnc2ccccc12 (stereo not given),5.78%
14,COc1ccc(-n2cnnc2SCC(C)(C)O)cn1,-0.425%
15,CCC(C(=O)NC)N(c1cccc(C)c1)S(C)(=O)=O (stereo not given),-2.86%
16,CN(C)CCCNC(=O)c1cc(Br)c2c(c1)OCCO2,0.724%
17,COC1CCCN(C(=O)Nc2nc(C)n(C)n2)C1 (stereo not given),-3.53%
18,Cc1nonc1CN(C)CC1(O)CCCN(CCC2CCCCC2)C1=O (stereo not given),0.149%
19,O=C(O)c1ccn(-c2ccccc2NS(=O)(=O)c2ccccc2)n1,1.9%
20,CN(CCNC(=O)N1CCN(Cc2ccon2)CC1)c1ccccc1,2.1%
